Measurements: PubChem BioAssay (EPA / NIEHS)
Results filed as inconclusive are left out. Activity calls are given as the source filed them. How the source made its calls, unless noted: active means hit-call score of the fitted dose curve at least 0.9, where 1 is the maximum; inactive means score below 0.9.

Legend:
[1] = read-out: Phosphatase and tensin (PTEN), PTEN (gene 5728); experiment: LTEA_HepaRG_PTEN: Life Technologies and Expression Analysis (LTEA) Assay for Phosphatase and tensin (PTEN) using HepaRG (AID 2283523); conditions: mRNA level, 48 h; actives raise or lower the signal
Procedure, shortened: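 Read-out is PTEN transcript level by multiplexed TaqMan qRT-PCR after 48 h chemical treatment of human HepaRG cultures in serum-free induction medium. Concentrations spanned 100 uM downward in half-log steps, 0.5% DMSO throughout; activity fitted in both directions against vehicle.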

[2] = read-out: solute carrier (SLC22A1), SLC22A1 (gene 6580); experiment: LTEA_HepaRG_SLC22A1: Life Technologies and Expression Analysis (LTEA) Assay for solute carrier (SLC22A1) using HepaRG (AID 2283524); conditions: mRNA level, 48 h; actives raise or lower the signal
Procedure, shortened: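 HepaRG (human liver line), 48 h dosing in serum-free induction medium; 8 conc., half-log down from 100 uM, 0.5% DMSO vehicle, duplicates. Endpoint: SLC22A1 mRNA, qRT-PCR, housekeeping-normalized; gain/loss fit vs DMSO.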

[3] = read-out: Pyruvate Dehydrogenase Kinase 4 (PDK4), PDK4 (gene 5166); experiment: LTEA_HepaRG_PDK4: Life Technologies and Expression Analysis (LTEA) Assay for Pyruvate Dehydrogenase Kinase 4 (PDK4) using HepaRG (AID 2283525); conditions: mRNA level, 48 h; actives raise or lower the signal
Procedure, shortened: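 In this multiplexed human HepaRG expression assay, cells are treated 48 h with test chemicals across an eight-point range starting at 100 uM. PDK4 mRNA changes, normalized to ACTB/GAPDH/POLR2A, are fitted in both directions relative to vehicle.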

[4] = read-out: NAD(P)H dehydrogenase [quinone] 1 (NQO1), NQO1 (gene 1728); experiment: LTEA_HepaRG_NQO1: Life Technologies and Expression Analysis (LTEA) Assay for NAD(P)H dehydrogenase [quinone] 1 (NQO1) using HepaRG (AID 2283526); conditions: mRNA level, 48 h; actives raise or lower the signal
Procedure, shortened: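 HepaRG, 48 h post-plating → serum-free induction medium → test chemical 48 h (duplicate, 100 uM top, half-log x8, 0.5% DMSO) → RNA isolation → qRT-PCR, ACTB/GAPDH/POLR2A normalization; bidirectional curve fit vs DMSO baseline.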

[5] = read-out: Nuclear factor erythroid 2-related factor 2 (Homo sapiens) (UniProt Q16236); experiment: LTEA_HepaRG_NFE2L2: Life Technologies and Expression Analysis (LTEA) Assay for Nuclear factor erythroid 2-related factor 2 (NFE2L2) Transcription Factor using HepaRG (AID 2283527); conditions: mRNA level, 48 h; actives raise or lower the signal;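 further: TaqMan qRT-PCR transcript level normalised to ACTB GAPDH and POLR2A housekeeping genes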
Procedure, shortened: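 Transcript level of NFE2L2 is the read-out, measured by microfluidic TaqMan qRT-PCR and normalized to three housekeeping genes. Human HepaRG cultures received test chemical for 48 h at up to 100 uM in half-log steps. Gain or loss of signal is fitted relative to 0.5% DMSO.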

[6] = read-out: Signal transducer and activator of transcription 3 (Homo sapiens) (UniProt P40763); experiment: LTEA_HepaRG_STAT3: Life Technologies and Expression Analysis (LTEA) Assay for Signal transducer and activator of transcription (STAT3) using HepaRG (AID 2283529); conditions: mRNA level, 48 h; actives raise or lower the signal
Procedure, shortened: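 Read-out is STAT3 mRNA level by qRT-PCR, normalized to three housekeeping genes, in human HepaRG liver cells treated for 48 h. Concentrations ran from 100 uM downward in half-log steps; curves were fitted for gain or loss relative to 0.5% DMSO.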

[7] = read-out: solute carrier (SLCO1B1), SLCO1B1 (gene 10599); experiment: LTEA_HepaRG_SLCO1B1: Life Technologies and Expression Analysis (LTEA) Assay for solute carrier (SLCO1B1) using HepaRG (AID 2283530); conditions: mRNA level, 48 h; actives raise or lower the signal
Procedure, shortened: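 Differentiated human HepaRG cells, plated 48 h, switched to serum-free induction medium and exposed in duplicate for 48 h to 8 half-log concentrations (top 100 uM) in 0.5% DMSO. SLCO1B1 mRNA by TaqMan qRT-PCR, normalized to ACTB/GAPDH/POLR2A.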

[8] = read-out: sulfotransferase 2A1 (SULT2A1), SULT2A1 (gene 6822); experiment: LTEA_HepaRG_SULT2A1: Life Technologies and Expression Analysis (LTEA) Assay for sulfotransferase 2A1 (SULT2A1) using HepaRG (AID 2283531); conditions: mRNA level, 48 h; actives raise or lower the signal
Procedure, shortened: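 Differentiated human HepaRG cells in serum-free induction medium were exposed for 48 h to eight half-log concentrations (top 100 uM, 0.5% DMSO). SULT2A1 mRNA was measured by qRT-PCR, normalized to ACTB, GAPDH and POLR2A, and fitted bidirectionally against DMSO.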

[9] = read-out: Transforming Growth Factor (TGFA), TGFA (gene 7039); experiment: LTEA_HepaRG_TGFA: Life Technologies and Expression Analysis (LTEA) Assay for Transforming Growth Factor (TGFA) using HepaRG (AID 2283532); conditions: mRNA level, 48 h; actives raise or lower the signal
Procedure, shortened: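 HepaRG (human liver line), 48 h exposure, 8 conc. half-log down from 100 uM, 0.5% DMSO vehicle, duplicates; serum-free induction medium. TGFA mRNA by TaqMan qRT-PCR, ACTB/GAPDH/POLR2A normalization; gain/loss fit vs DMSO.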

[10] = read-out: Transforming Growth Factor (TGFB1), TGFB1 (gene 7040); experiment: LTEA_HepaRG_TGFB1: Life Technologies and Expression Analysis (LTEA) Assay for Transforming Growth Factor (TGFB1) Transporter using HepaRG (AID 2283533); conditions: mRNA level, 48 h; actives raise or lower the signal
Procedure, shortened: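 Differentiated human HepaRG cells in serum-free induction medium were exposed in duplicate for 48 h to eight concentrations (top 100 uM, half-log steps, 0.5% DMSO). TGFB1 mRNA was quantified by qRT-PCR, normalized to ACTB, GAPDH, POLR2A, and fitted bidirectionally against DMSO.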

TIMP1, TIMP1 (gene 7076) = experiment: LTEA_HepaRG_TIMP1: Life Technologies and Expression Analysis (LTEA) Assay for TIMP1 using HepaRG (AID 2283534); conditions: mRNA level, 48 h; actives raise or lower the signal;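 further: TaqMan qRT-PCR signal normalized to ACTB GAPDH and POLR2A housekeeping genes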
Procedure, shortened: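 Differentiated human HepaRG cells in serum-free induction medium were exposed 48 h to chemicals (8 half-log concentrations, top 100 uM, 0.5% DMSO). TIMP1 mRNA was quantified by TaqMan qRT-PCR, normalized to ACTB/GAPDH/POLR2A; bidirectional fit versus DMSO.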

[11] = read-out: Tumor necrosis factor receptor 1 (TNFRSF1A), TNFRSF1A (gene 7132); experiment: LTEA_HepaRG_TNFRSF1A: Life Technologies and Expression Analysis (LTEA) Assay for Tumor necrosis factor receptor 1 (TNFRSF1A) using HepaRG (AID 2283535); conditions: mRNA level, 48 h; actives raise or lower the signal
Procedure, shortened: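 Differentiated human HepaRG cells were exposed in duplicate for 48 h in serum-free induction medium to eight concentrations (top 100 uM, half-log steps, 0.5% DMSO). TNFRSF1A mRNA was quantified by qRT-PCR, normalized to ACTB, GAPDH and POLR2A, then fitted bidirectionally against DMSO.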

[12] = read-out: Thyroid Hormone Responsive (THRSP), THRSP (gene 7069); experiment: LTEA_HepaRG_THRSP: Life Technologies and Expression Analysis (LTEA) Assay for Thyroid Hormone Responsive (THRSP) using HepaRG (AID 2283536); conditions: mRNA level, 48 h; actives raise or lower the signal
Procedure, shortened: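 mRNA induction or loss relative to 0.5% DMSO vehicle was fitted bidirectionally across an eight-point curve whose highest exposure was 100 uM. Human HepaRG liver cells received chemicals in duplicate over 48 h before RNA extraction.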

[13] = read-out: UDP glucuronosyltransferase (UGT1A1), UGT1A1 (gene 54658); experiment: LTEA_HepaRG_UGT1A1: Life Technologies and Expression Analysis (LTEA) Assay for UDP glucuronosyltransferase (UGT1A1) using HepaRG (AID 2283538); conditions: mRNA level, 48 h; actives raise or lower the signal
Procedure, shortened: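 Readout is UGT1A1 transcript level by qRT-PCR, normalized to three housekeeping genes, after 48 h chemical treatment of HepaRG cells. Concentrations ran from 100 uM down in half-log steps with 0.5% DMSO, and gain or loss relative to DMSO was fitted.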

[14] = read-out: UDP glucuronosyltransferase (UGT1A6), UGT1A6 (gene 54578); experiment: LTEA_HepaRG_UGT1A6: Life Technologies and Expression Analysis (LTEA) Assay for UDP glucuronosyltransferase (UGT1A6) using HepaRG (AID 2283539); conditions: mRNA level, 48 h; actives raise or lower the signal
Procedure, shortened: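 Human HepaRG cells were dosed for 48 h in serum-free induction medium with 0.5% DMSO vehicle, eight-point half-log series from 100 uM, in duplicate. UGT1A6 mRNA was measured by qRT-PCR, normalized to ACTB, GAPDH, POLR2A, and fitted bidirectionally against DMSO.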

[15] = read-out: X-box binding protein 1 (XBP1), XBP1 (gene 7494); experiment: LTEA_HepaRG_XBP1: Life Technologies and Expression Analysis (LTEA) Assay for X-box binding protein 1 (XBP1) using HepaRG (AID 2283540); conditions: mRNA level, 48 h; actives raise or lower the signal
Procedure, shortened: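 Differentiated human HepaRG cells in serum-free induction medium were exposed in duplicate for 48 h to eight half-log concentrations up to 100 uM in 0.5% DMSO. XBP1 mRNA was quantified by qRT-PCR, normalised to ACTB, GAPDH and POLR2A, with bidirectional fitting against DMSO.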

[16] = LTEA_HepaRG_LDH_cytotoxicity: Cytotoxicity Assessment in the Life Technologies and Expression Analysis (LTEA) Assay (AID 2283563; active means hit-call score of the fitted dose curve at least 0.9, where 1 is the maximum)
Procedure, shortened: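 Differentiated human HepaRG cells, plated 48 h beforehand, were switched to serum-free induction medium and exposed for 48 h to eight half-log concentrations (top 100 uM) in 0.5% DMSO. LDH was measured in spent medium; activity was fitted relative to DMSO vehicle.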

[17] = ATG_XTT_Cytotoxicity: Cytotoxicity Assessment in the Attagene TRANS-FACTORIAL HepG2 Assay (AID 2283584; active means hit-call score of the fitted dose curve at least 0.9, where 1 is the maximum)
Procedure, shortened: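 HepG2 human liver cells, transiently transfected with multiple GAL4-UAS reporter units, were dosed and read at 24 h by XTT as cell number. Loss of signal was fitted relative to DMSO negative control baseline.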

[18] = biological target: Cellular tumor antigen p53 (Homo sapiens) (UniProt P04637); experiment: TOX21_p53_BLA_p2_ratio: Tox21 HCT-116 p53 Agonism Beta-lactamase Assay, Ratio, Phase 2 (AID 2283592; active means hit-call score of the fitted dose curve at least 0.9, where 1 is the maximum)
Sequence of Cellular tumor antigen p53 (Homo sapiens) (P04637 whole entry, looked up): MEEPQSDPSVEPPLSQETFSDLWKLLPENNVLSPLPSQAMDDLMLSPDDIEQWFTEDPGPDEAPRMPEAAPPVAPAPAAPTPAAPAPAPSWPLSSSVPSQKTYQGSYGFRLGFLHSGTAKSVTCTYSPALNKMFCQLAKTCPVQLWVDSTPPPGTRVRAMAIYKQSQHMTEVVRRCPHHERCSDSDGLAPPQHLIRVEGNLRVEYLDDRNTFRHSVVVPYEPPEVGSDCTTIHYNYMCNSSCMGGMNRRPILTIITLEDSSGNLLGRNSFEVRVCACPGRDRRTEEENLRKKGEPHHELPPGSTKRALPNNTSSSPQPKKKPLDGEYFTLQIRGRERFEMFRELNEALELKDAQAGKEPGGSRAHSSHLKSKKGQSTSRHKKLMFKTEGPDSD
Procedure, shortened: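 HCT116 cells carrying a p53-responsive beta-lactamase reporter were plated, incubated 5 h at 37C, then dosed with compounds in DMSO (217-fold dilution) for 16 h. CCF4-AM substrate was added for 2 h at room temperature; the 460/530 nm emission ratio gave gain-of-signal activity relative to DMSO.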

Measured: AC50

Sequence of Nuclear factor erythroid 2-related factor 2 (Homo sapiens) (Q16236 whole entry, looked up): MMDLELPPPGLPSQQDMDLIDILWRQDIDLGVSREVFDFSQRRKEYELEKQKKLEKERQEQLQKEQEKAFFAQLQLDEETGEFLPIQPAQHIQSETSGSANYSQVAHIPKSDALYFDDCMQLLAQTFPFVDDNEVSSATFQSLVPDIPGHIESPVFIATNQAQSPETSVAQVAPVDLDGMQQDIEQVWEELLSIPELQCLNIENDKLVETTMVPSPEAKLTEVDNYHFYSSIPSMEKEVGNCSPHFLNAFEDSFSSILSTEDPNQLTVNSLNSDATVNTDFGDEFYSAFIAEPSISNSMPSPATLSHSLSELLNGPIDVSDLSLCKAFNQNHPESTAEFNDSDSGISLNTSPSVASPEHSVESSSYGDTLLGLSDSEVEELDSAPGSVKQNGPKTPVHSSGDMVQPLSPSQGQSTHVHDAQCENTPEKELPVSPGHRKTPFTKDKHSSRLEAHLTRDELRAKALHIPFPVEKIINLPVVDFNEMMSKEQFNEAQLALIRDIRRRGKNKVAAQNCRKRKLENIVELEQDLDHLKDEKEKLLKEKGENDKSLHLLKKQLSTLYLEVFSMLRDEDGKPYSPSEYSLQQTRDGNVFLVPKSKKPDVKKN
Sequence of Signal transducer and activator of transcription 3 (Homo sapiens) (P40763 whole entry, looked up): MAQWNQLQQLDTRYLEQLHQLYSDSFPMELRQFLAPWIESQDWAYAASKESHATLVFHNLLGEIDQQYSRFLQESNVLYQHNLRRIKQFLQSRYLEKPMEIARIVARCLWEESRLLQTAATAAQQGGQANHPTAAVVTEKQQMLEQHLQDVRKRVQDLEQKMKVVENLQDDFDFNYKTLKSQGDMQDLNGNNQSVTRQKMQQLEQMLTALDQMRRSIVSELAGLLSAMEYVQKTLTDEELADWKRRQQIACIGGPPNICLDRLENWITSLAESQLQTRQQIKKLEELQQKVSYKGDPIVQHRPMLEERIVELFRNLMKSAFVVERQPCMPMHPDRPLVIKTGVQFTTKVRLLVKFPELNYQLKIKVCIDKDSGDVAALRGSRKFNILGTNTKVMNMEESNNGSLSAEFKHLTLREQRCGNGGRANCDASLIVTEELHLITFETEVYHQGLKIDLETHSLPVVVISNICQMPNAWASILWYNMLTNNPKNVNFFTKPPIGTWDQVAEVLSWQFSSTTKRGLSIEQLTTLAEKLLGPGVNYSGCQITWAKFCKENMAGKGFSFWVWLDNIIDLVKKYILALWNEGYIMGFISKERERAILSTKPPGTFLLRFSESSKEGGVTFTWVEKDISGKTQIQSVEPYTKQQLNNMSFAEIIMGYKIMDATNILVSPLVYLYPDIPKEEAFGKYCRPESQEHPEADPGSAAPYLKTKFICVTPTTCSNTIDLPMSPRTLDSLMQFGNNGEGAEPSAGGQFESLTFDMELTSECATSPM

CNC(=O)/C=C(\C)OP(=O)(OC)OC
active: [3] 37.1 µM
inactive: [1] | [2] | [4] | [5] | [6] | [7] | [8] | [9] | [10] | TIMP1, TIMP1 (gene 7076) | [11] | [12] | [13] | [14] | [15] | [16]

O=C(O)COc1ccc(Cl)cc1Cl
active: [3] 38.5 µM
inactive: [2] | [4] | [5] | [6] | [7] | [8] | [9] | [10] | TIMP1, TIMP1 (gene 7076) | [11] | [12] | [13] | [14] | [15] | [16] | [17] | [18]

COP(=O)(OC)OC=C(Cl)Cl
inactive: [2] | [3] | [5] | [6] | [7] | [8] | [9] | [10] | TIMP1, TIMP1 (gene 7076) | [11] | [12] | [13] | [14] | [15] | [16]
